Source: the supplement of paper PMC6555819

Tests used:
Assay in all cases: PBM binding z-score (relative to random genomic background probes); higher = stronger binding; sequences stand for … in GC…GCGATTGACAGCGTAGAATGAAGG
[1] = tested on: FXR:RXRa (NR concentration 270 nM, RXRa partner concentration 90 nM)
In short: (§1)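 Antibodies against each partner of ligand-free nuclear receptor dimers (one per run) detected binding on custom Agilent 4×180K protein-binding microarrays after 1 h incubation. The double-stranded probes had 34-nt variable regions carrying direct-repeat seeds, single-nucleotide variants, half-site ablations and random human genomic background sequences. Binding z-scores, from regression-normalized fluorescence, use the random background probes as reference.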

[2] = tested on: LXRa:RXRa (NR concentration 270 nM, RXRa partner concentration 90 nM)
In short: as §1

[3] = tested on: LXRa homodimer (NR concentration 270 nM)
In short: as §1

[4] = tested on: LXRb:RXRa (NR concentration 270 nM, RXRa partner concentration 90 nM)
In short: as §1

[5] = tested on: LXRb homodimer (NR concentration 270 nM)
In short: as §1

[6] = tested on: PPARa:RXRa (NR concentration 270 nM, RXRa partner concentration 90 nM)
In short: as §1

[7] = tested on: PPARg:RXRa (NR concentration 180 nM, RXRa partner concentration 90 nM)
In short: as §1

[8] = tested on: PPARg:RXRa 270nM:90nM, anti-RXR (NR concentration 270 nM, RXRa partner concentration 90 nM)
In short: as §1

[9] = tested on: PPARg:RXRa 30nM:10nM, anti-RXR (NR concentration 30 nM, RXRa partner concentration 10 nM)
In short: as §1

[10] = tested on: PPARg:RXRa 90nM:30nM, anti-RXR (NR concentration 90 nM, RXRa partner concentration 30 nM)
In short: as §1

[11] = tested on: PPARg:RXRa DBDmut IVT, anti-RXR (DBD mutation: RXRa K156A/R161A, NR concentration 270 nM, RXRa partner concentration 90 nM)
In short: as §1

[12] = tested on: PPARg:RXRa IVT, anti-PPARg (NR concentration 270 nM, RXRa partner concentration 90 nM)
In short: as §1

[13] = tested on: PPARg DBDmut:RXRa IVT, anti-PPARg (DBD mutation: PPARg1 K132A/R137A, NR concentration 270 nM, RXRa partner concentration 90 nM)
In short: as §1

[14] = tested on: PPARg DBDmut IVT, anti-PPARg (DBD mutation: PPARg1 K132A/R137A, NR concentration 270 nM)
In short: as §1

[15] = tested on: PPARg homodimer (NR concentration 180 nM)
In short: as §1

[16] = tested on: PXR:RXRa (NR concentration 270 nM, RXRa partner concentration 90 nM)
In short: as §1

[17] = tested on: PXR homodimer (NR concentration 270 nM)
In short: as §1

[18] = tested on: RARa:RXR (NR concentration 270 nM, RXRa partner concentration 90 nM)
In short: as §1

[19] = tested on: RARa homodimer (NR concentration 270 nM)
In short: as §1

[20] = tested on: RARb:RXRa (NR concentration 270 nM, RXRa partner concentration 90 nM)
In short: as §1

| Sequence | PBM binding z-score [1] | PBM binding z-score [2] | PBM binding z-score [3] | PBM binding z-score [4] | PBM binding z-score [5] | PBM binding z-score [6] | PBM binding z-score [7] | PBM binding z-score [8] | PBM binding z-score [9] | PBM binding z-score [10] | PBM binding z-score [11] | PBM binding z-score [12] | PBM binding z-score [13] | PBM binding z-score [14] | PBM binding z-score [15] | PBM binding z-score [16] | PBM binding z-score [17] | PBM binding z-score [18] | PBM binding z-score [19] | PBM binding z-score [20] |
| --- | --- | --- | --- | --- | --- | --- | --- | --- | --- | --- | --- | --- | --- | --- | --- | --- | --- | --- | --- | --- |
| CCTCGGAGGACAAGAGGAGGTCAGAGCTGCCAGA | 0.831 | 1.16 | 0.18 | 0.759 | -0.815 | 1.62 | 0.27 | -0.135 | -0.865 | -0.28 | -0.0535 | 0.408 | -0.899 | -1.36 | 0.986 | 1.71 | -0.0509 | 1.94 | 0.29 | 2.54 |
| CCGACTGGGGCAAGGTTACCATCACGCACAGCCA | 0.162 | 0.447 | -0.106 | 0.674 | -1.14 | 1.79 | 2.72 | 3.61 | 0.851 | 2.78 | 3.35 | 3.48 | -0.952 | -0.665 | 0.946 | 0.175 | 0.0478 | 0.822 | -0.0498 | 1.5 |
| ATCTCTAGGTTAGACTCAGTTCAGTGAAGAACGC | 1 | 1.74 | 1.7 | 1.12 | 1.27 | 0.772 | 0.251 | 0.742 | 0.423 | 0.508 | 3.38 | 2.14 | 1.55 | 1.36 | 1.63 | 2.69 | 2.69 | 1.13 | 2.42 | 1.53 |
| TCTTGTAGACCAAGCAGGTTAAGAAAGCCTGAGT | 0.286 | 0.184 | -0.371 | -0.086 | -0.534 | 0.881 | -0.307 | 1.12 | 2.54 | 1.77 | 1.69 | 0.677 | -0.0357 | -0.21 | -0.226 | 0.504 | 0.118 | 0.56 | -0.3 | 0.219 |
| TCTTGTAGAACAACAGGAGGTTAAGAAAGATCGA | 0.0476 | 1.07 | -0.0587 | 0.901 | -0.216 | 1.28 | 0.33 | 1.56 | 2.79 | 2.15 | 2.21 | 0.963 | 0.603 | 0.55 | 0.00875 | 0.716 | 0.0491 | 0.961 | 0.174 | 0.469 |
| CGTCAACGTTCAAGGTAACGTAACAGAAAGCAGC | -0.152 | -0.339 | -0.374 | -0.129 | -0.566 | -0.0131 | 0.721 | -0.237 | -0.128 | -0.193 | -0.333 | 0.375 | -0.0516 | -0.229 | -0.442 | -0.292 | -0.379 | -0.0345 | -0.412 | 0.89 |
| GCTTACGGGTCAAAGGTTATCGCATGAATAGAAT | 7.98 | 5.85 | 0.561 | 5.81 | 0.413 | 6.94 | 11.7 | 9.26 | 8.55 | 10.3 | 5.17 | 6.06 | 0.968 | 0.942 | 2.75 | 6.19 | 0.364 | 8.16 | 0.571 | 4.76 |
| TCATATAGCTAAAAGGTGAAAGTCGGTGTGGTAA | 0.855 | 1.02 | 0.0787 | 1.2 | -0.577 | 2.26 | 0.863 | 2.94 | 3.25 | 3.08 | 2.08 | 0.996 | 0.333 | 0.116 | 0.824 | 0.793 | 0.353 | 1.37 | 0.703 | 1.5 |
| CCTACTGGGCCAAAAAGGTCATTTATGCCGATAA | 3.57 | 4.05 | 4.05 | 4.58 | 0.674 | 4.48 | 3.08 | 3.67 | 1.23 | 2.79 | 3.34 | 3.95 | 0.881 | -0.177 | 3.37 | 4.67 | 3.36 | 4.88 | 1.02 | 3.7 |
| CCTGGGAGGACAACAGGAGGTCAGAGCTGCCAGA | 1.53 | 2.1 | 2.07 | 1.57 | -0.371 | 2.15 | 0.479 | 0.597 | -0.563 | 0.161 | -0.657 | 0.776 | -0.434 | -1.21 | 1.8 | 2.12 | 0.631 | 2.3 | 1.11 | 2.95 |
| TCAGGCAGGTGAAGGTAACTCAGGTACGCAGTCG | 0.263 | 1.12 | -0.208 | 0.558 | -0.936 | 0.851 | 0.226 | 1.2 | 2.13 | 1.73 | 1.55 | 1.14 | -0.774 | -0.917 | 0.554 | 0.0794 | -0.029 | 0.355 | -0.103 | 0.92 |
| CCTACTGGGCCATCAGGTCACTGATATCAACGTT | 1.21 | 0.856 | 0.277 | 1.45 | -0.523 | 2.54 | 3.22 | 3.98 | 1.37 | 3.37 | 4.97 | 5.45 | -0.0281 | -0.141 | 0.904 | 1.44 | 0.0492 | 1.94 | -0.142 | 2.33 |
| AGAATGCGGTTATACGTAGATCAGGGAAGAAAGT | -0.295 | 0.056 | -0.263 | -0.408 | -0.59 | -0.235 | 0.152 | -0.304 | -0.0964 | -0.139 | -0.0715 | -0.172 | -0.724 | -0.259 | -0.759 | -0.417 | -0.318 | -0.261 | -0.54 | -0.164 |
| ATCGAAAGGTCTAGGTGAGTATAGAGAAAGGGAA | 0.504 | 0.836 | 0.254 | 0.163 | 0.443 | 0.539 | 0.509 | 0.366 | 0.34 | 0.331 | 0.689 | 1.37 | 0.807 | 0.731 | 0.408 | 0.216 | 0.272 | 0.406 | 0.837 | 1.71 |
